The target in experiment [1] is T1, Aspartate--tRNA(Asp/Asn) ligase (Mycobacterium tuberculosis (strain ATCC 25618 / H37Rv)) (UniProt P9WFW3). Also: in the data most compounds retested in dose-response had high values.
T1 sequence (whole entry): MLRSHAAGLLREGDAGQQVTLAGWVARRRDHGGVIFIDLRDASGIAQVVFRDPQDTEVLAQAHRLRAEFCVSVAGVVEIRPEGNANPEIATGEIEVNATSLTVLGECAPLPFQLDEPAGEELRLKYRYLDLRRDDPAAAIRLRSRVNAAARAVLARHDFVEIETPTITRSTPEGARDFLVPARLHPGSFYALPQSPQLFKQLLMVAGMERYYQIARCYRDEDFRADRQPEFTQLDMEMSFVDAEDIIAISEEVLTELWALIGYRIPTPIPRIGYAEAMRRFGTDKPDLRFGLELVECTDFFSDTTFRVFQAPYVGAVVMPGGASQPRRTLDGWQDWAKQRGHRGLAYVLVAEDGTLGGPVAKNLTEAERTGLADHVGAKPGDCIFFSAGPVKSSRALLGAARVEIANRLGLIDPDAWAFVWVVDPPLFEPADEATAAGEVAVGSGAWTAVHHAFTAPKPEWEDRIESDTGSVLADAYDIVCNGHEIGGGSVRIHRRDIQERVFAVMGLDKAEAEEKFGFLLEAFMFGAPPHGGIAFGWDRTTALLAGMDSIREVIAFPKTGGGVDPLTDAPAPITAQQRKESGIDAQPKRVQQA
Briefly: Assay for Asp RNA synthetase-1 from Mycobacterium tuberculosis. Also on record: scale not given: direction of the effect not stated beside the values. The conditions noted are these: 30 µM. The experiment is classed as functional.

The target in experiment [2] is Shiga toxin 2 (Escherichia coli O157:H7) (UniProt P09385+P09386). Briefly: E. coli 0.157:H7 Shiga Toxin SOP - stx2 screening assay. The experiment is classed as functional. The arrangement: scale not given: direction of the effect not stated beside the values. Particulars: 30 µM.

The source of these data is ChEMBL document CHEMBL3988442, “University of Dundee, Small-Polar-MMV Screening Library” (2021).

As for `C=C(Cl)CN1CCC(C(=O)c2cc(F)ccc2F)CC1`, the values for the Percent Effect in experiment [1] and in experiment [2] were -0.256% and 18.4%, respectively.
Regarding `COC(C(=O)N1CCN(c2cccc(Cl)c2)C(=O)C1)c1ccccc1` (configuration not stated), the Percent Effect in experiment [1] was 0.0112%; in experiment [2], -0.212%.
For `N#Cc1ccnc(N2CCN(CC(O)c3cccc(F)c3)CC2)c1` (configuration not stated), in that order: 1.79% and 5.66%.
Take `CCC(C)NC(=O)NCCCn1nc2ccccn2c1=O` (configuration not stated): the Percent Effect in experiment [1] amounted to 1.23%; in experiment [2], 22.8%.
In the case of `CC(NC(=O)NCc1cc[nH]n1)c1ccc2c(c1)CCC(=O)N2` (configuration not stated), the Percent Effect in experiment [1] is -1.15%; in experiment [2] it was -11.9%.
As to `O=C(N[C@@H]1CN(Cc2ccsc2)[C@@H]2CCCO[C@@H]21)C1CC1`, the Percent Effect in experiment [1] was -0.611%; in experiment [2] it was -18.9%.
The corresponding values for `N#Cc1ccc(N2CCCN(C(=O)CC3CCCO3)CC2)cc1` (configuration not stated) are 4.84% and 11.8%.
The corresponding values for `Cc1ncsc1CN1C[C@@H]2COC[C@]2(COc2ccc(C#N)cn2)C1` are -0.365% and -16.3%.
For `CN(C)CC1CN(Cc2coc(-c3cccs3)n2)CCO1` (configuration not stated), in that order: 2.66% and -25.6%.
For the compound `CCCN1CCC(NC(=O)c2ccc(F)cc2I)CC1`, the Percent Effect in experiment [1] was -6.77%; in experiment [2], 2.29%.
In the case of `CN(C)c1ncccc1CNC(=O)N1CCCC1c1ccsc1` (configuration not stated), the Percent Effect came to 2.25% in experiment [1] and 5.76% in experiment [2].
The corresponding values for `Cc1ccc(CNC(=O)CCSCc2csc(C)n2)cn1` are -3.37% and -2.37%.
As for `Cc1ccc(C(=O)N2CCn3cc(CN4CCCCC4)nc3C2)o1`, the values for the Percent Effect in experiment [1] and in experiment [2] were 8.53% and -27.2%, respectively.
For `CN1CCC(C(=O)NCc2nncn2-c2ccccc2)CC1=O` (configuration not stated), in that order: -4.57% and 18.1%.
For `Cc1cccc(CN2CCc3ncnc(C)c3CC2)n1`, the Percent Effect in experiment [1] was -0.616%; in experiment [2], -16.2%.
For `Cn1c(C(F)(F)F)nn(CCNC(=O)NCc2ccccc2)c1=O`, in that order: -5.98% and -52.8%.
For `Cc1n[nH]cc1C(=O)N1CCCC(n2nnc3cc(F)ccc32)C1` (configuration not stated), in that order: -7.43% and -9.56%.
Consider `Cc1cc(C)n(C2CN(CC(=O)NC3CCOCC3)C2)n1`, for which the results for the Percent Effect in experiment [1] and in experiment [2] were -1.88% and -2.98%, respectively.
As to `Cc1noc(C)c1CN1CCc2nn(C(C)C)c(=O)cc2C1`, the Percent Effect in experiment [1] is 7.84%; in experiment [2], -14%.
As to `O=C(CCc1nccs1)N1CCN(c2ccccc2F)CC1`, the Percent Effect was -6.57% in experiment [1] and -11.9% in experiment [2].
The corresponding values for `C[C@@H]1CN(C(=O)c2cnc(C3CC3)nc2)CC[C@@]1(O)C1CCOCC1` are 1.53% and 0.847%.
With `c1ccc(Cc2noc(CNC3CCc4ncnn4C3)n2)cc1` (configuration not stated), the values for the Percent Effect in experiment [1] and in experiment [2] were -0.932% and 2.15%, respectively.
For `CCO[C@H]1CO[C@@]2(CCCN(Cc3nc(C)cs3)C2)C1`, in that order: -4.51% and -13.5%.
The corresponding values for `O=S1(=O)COCCN1Cc1ccc(Cl)c(F)c1` are 2.49% and -5.38%.
For `Cn1ccnc1CN1CCCN(C(=O)c2ccc3c(c2)COC3)CC1`, in that order: 0.393% and 24.9%.
For the compound `CCOc1ccc(CC(CNC(=O)c2occc2C)C(N)=O)cc1` (configuration not stated), the Percent Effect in experiment [1] was determined as 2.25%; in experiment [2], 23.6%.
The corresponding values for `Cc1nc(CN(C)C2CCN(CCCOc3ccccc3)C2)no1` (configuration not stated) are 2.8% and -39.6%.
Turning to `Cc1ccc(OCCC(=O)NC2CCc3nc(C)cn3C2)cc1` (configuration not stated), the Percent Effect in experiment [1] is 3.86%; in experiment [2] it was -17.6%.
Take `CC(C(=O)Nc1ccc(N2CCCC2)nc1)n1cncn1` (configuration not stated): the figures for the Percent Effect in experiment [1] and in experiment [2] were 0.459% and 11.3%, respectively.
The corresponding values for `Cc1cc(-c2cnc(N3CCNC(=O)C3)nc2-c2ccc(C)o2)on1` are -1.93% and -18.2%.
Take `CNC(=O)c1cc2c(nc1NCC(C)C)CCN(S(=O)(=O)C1CC1)CC2`: the Percent Effect in experiment [1] was -2.58%; in experiment [2], 1.28%.
With `COc1ccccc1NC(=O)NCC(O)(c1ccccc1)C1CC1` (configuration not stated), the Percent Effect was -6.53% in experiment [1] and -12.2% in experiment [2].
With `CCCNC(=O)Nc1cccc2c1CCN(S(C)(=O)=O)C2`, the Percent Effect in experiment [1] was 6.02%; in experiment [2], -15%.
For `Cc1cc(C(=O)N2C[C@@H](C(=O)O)[C@H](c3ccccc3C)C2)c(C)o1`, in that order: 6.11% and -22%.
Turning to `Cc1cc(C)c2cc(CNCc3ccccc3)c3nn(C)c(=O)n3c2c1`, the Percent Effect in experiment [1] was -2.43%; in experiment [2], -0.711%.
For `CCN1CC2(CC1=O)CN(Cc1ccco1)CCN(C(=O)N(C)C)C2` (configuration not stated), in that order: -2.71% and -10.3%.
The corresponding values for `CC1CN(C)c2ccccc2CN1C(=O)c1ccncc1` (configuration not stated) are 6.3% and -12.6%.
Consider `CN(CC(F)(F)F)C(=O)C1CSCN1C(=O)OC(C)(C)C` (configuration not stated), for which the values for the Percent Effect in experiment [1] and in experiment [2] were 2.82% and -9.84%, respectively.
With `Cc1n[nH]c(C2CN(CC(=O)NCCc3ccsc3)CCO2)n1` (configuration not stated), the Percent Effect in experiment [1] is -3.33%; in experiment [2], 7.26%.
For `CC(C)NC(=O)N1CCc2ncc(CN3CCOCC3)n2CC1`, in that order: 3.1% and 0.463%.
On to `Cc1cnn(CC2CN(Cc3cccc(OCC(N)=O)c3)CCO2)c1` (configuration not stated), for which the Percent Effect was -5.07% in experiment [1] and 8.76% in experiment [2].
The corresponding values for `Cc1cnc(CN(C)C2CCN(CC(=O)Nc3nncs3)C2)o1` (configuration not stated) are 3.17% and -13.8%.
The corresponding values for `Cc1nn(C)c(N(C)C)c1CNC(C)COc1cccc(F)c1` (configuration not stated) are -0.463% and -10.4%.
The corresponding values for `COCCCN1CCc2cncnc2C1` are 10.5% and -35.2%.
Consider `c1cc2n(n1)CC(CNCc1ccc(OC3CCCCC3)nc1)CN2` (configuration not stated), for which the Percent Effect in experiment [1] was -3.37%; in experiment [2] it was -39.3%.
The corresponding values for `CC(=O)Nc1nc(C(=O)Nc2ccc(N3CCCCC3)nc2)cs1` are 1.12% and -46.3%.
The corresponding values for `Cc1nc(N(C)C)nc2c1COCC21CCN(C(=O)NC(C)C)C1` (configuration not stated) are 2.63% and -1.42%.
The corresponding values for `CC1=Nc2c(c(=O)[nH]n2C(C)C)C(c2ccccc2)S1` (configuration not stated) are 1.45% and 1.24%.
For the compound `CCC1=N[C@@]2(CC[C@@H]3CN(CC(=O)N(C)C)C[C@@H]32)C(=O)N1CC1CC1`, the Percent Effect in experiment [1] is -4.18%; in experiment [2] it was -27.3%.
`CNc1cc2c(nn1)CCN(C(=O)C1CCCc3ccccc31)C2` (configuration not stated): the Percent Effect in experiment [1] came out at 0.0571%; in experiment [2] it was 4.77%.
For `COc1nn(C)c2c1CCCN(C(=O)c1ccccc1)C2`, in that order: -0.268% and -9.13%.
